Assay results taken from PubChem BioAssay (EPA / NIEHS).
Values joined by “and” are separate entries in the source; they are usually repeats but may differ in a detail not shown here. Equal values may be shown once. Inconclusive results are not listed. Where a structure was tested more than once in an assay, its records may differ in their call. Active and inactive are the calls of the source. The calls were made as follows: active = hit-call score of the fitted dose curve at least 0.9, where 1 is the maximum; inconclusive = response in the unintended direction; inactive = score below 0.9.

Legend:
[1] = ATG_M_06_XSP2: Attagene TRANS-FACTORIAL Multi-Species (XSP2) HepG2 Assay for M06 Transcription Factor (Internal Marker) (AID 2283811);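 also: hits are increases in signal above the DMSO baseline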
How it was run: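 HepG2, multiplexed reporter transfection; 24 h dosing; AR stimulated with 3 nM 6-alpha-fluorotestosterone + 1.5 nM norgestrel; RNA → RT-PCR → 6-FAM primer extension → HpaI → CE. Positive direction vs DMSO.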

[2] = test system: turtle Estrogen Receptor (ERa), gene 101933533; assay: ATG_trERa_XSP2: Attagene TRANS-FACTORIAL Multi-Species (XSP2) HepG2 Assay for turtle Estrogen Receptor (ERa) (AID 2283812);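 also: human HepG2 liver cells transiently expressing turtle ERa-Gal4 chimeric receptor; actives raise reporter signal above DMSO so AC50 reflects agonist activity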
How it was run: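 HepG2 cells transiently transfected with GAL4-UAS reporter units expressing turtle ERa-Gal4 chimera. Reporter mRNA measured after 24 h dosing by RT-PCR, fluorescent labelling and capillary electrophoresis; gain of signal fitted versus DMSO.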

[3] = target: Estrogen receptor beta (Homo sapiens) (UniProt Q92731); assay: ATG_hERb_XSP2: Attagene TRANS-FACTORIAL Multi-Species (XSP2) HepG2 Assay for human Estrogen Receptor (ERb) (AID 2283813);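 also: actives raise reporter mRNA above DMSO so AC50 reflects agonist induction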
How it was run: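 HepG2 cells transiently transfected with GAL4-UAS reporter units and chimeric human ERb-Gal4, 24 h exposure. Reporter mRNA quantified by RT-PCR with FAM labelling, HpaI digestion and capillary electrophoresis; gain of signal versus DMSO.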

[4] = target: GAL4 Transcription Factor (Internal Marker), GAL4 (gene 855828) (UniProt P04386); assay: ATG_GAL4_XSP2: Attagene TRANS-FACTORIAL Multi-Species (XSP2) HepG2 Assay for GAL4 Transcription Factor (Internal Marker) (AID 2283814);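 also: GAL4 reporter mRNA background control in MRTU transfected cells not a receptor target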
How it was run: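 HepG2 cells transiently transfected with GAL4-UAS reporter units, stimulated with 3 nM 6-alpha-fluorotestosterone plus 1.5 nM norgestrel, dosed 24 h. Reporter mRNA by RT-PCR/capillary electrophoresis; gain-of-signal fit versus DMSO, background control.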

[5] = target: zebrafish Estrogen Receptor (ER1), esr1 (gene 259252) (UniProt P57717); assay: ATG_zfER1_XSP2: Attagene TRANS-FACTORIAL Multi-Species (XSP2) HepG2 Assay for zebrafish Estrogen Receptor (ER1) (AID 2283816)
How it was run: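 HepG2 cells transiently transfected with a GAL4-UAS reporter and a chimeric zebrafish ER1-Gal4 construct, dosed 24 h. Reporter mRNA quantified by RT-PCR, labelling, HpaI digestion and capillary electrophoresis, relative to DMSO.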

[6] = target: chicken Estrogen Receptor (ERa), ESR1 (gene 396099) (UniProt P06212); assay: ATG_chERa_XSP2: Attagene TRANS-FACTORIAL Multi-Species (XSP2) HepG2 Assay for chicken Estrogen Receptor (ERa) (AID 2283817);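 also: actives raise reporter signal above DMSO so AC50 reflects ER activation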
How it was run: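 Transient MRTU transfection of HepG2 → 24 h chemical dosing → TriZol RNA, oligo(dT) RT → PCR, 6-FAM primer extension, HpaI digest → CE quantitation of chicken ERa-Gal4-driven reporter mRNA. Positive direction vs DMSO.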

[7] = test system: zebrafish Estrogen Receptor (ER2a), gene 317734; assay: ATG_zfER2a_XSP2: Attagene TRANS-FACTORIAL Multi-Species (XSP2) HepG2 Assay for zebrafish Estrogen Receptor (ER2a) (AID 2283818);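 also: hits raise reporter mRNA so AC50 reflects activation of zebrafish ER2a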
How it was run: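 HepG2 cells transiently transfected with GAL4-UAS reporter units and chimeric zebrafish ER2a-Gal4, exposed 24 h; medium contains 3 nM 6-alpha-fluorotestosterone and 1.5 nM norgestrel. Reporter mRNA quantified by RT-PCR, HpaI digestion, capillary electrophoresis; gain versus DMSO.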

[8] = test system: frog Estrogen Receptor (ER), gene 398734; assay: ATG_frER1_XSP2: Attagene TRANS-FACTORIAL Multi-Species (XSP2) HepG2 Assay for frog Estrogen Receptor (ER) (AID 2283821);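 also: hits raise reporter mRNA above DMSO baseline so potency means agonist or activator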
How it was run: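 Steps: transfect HepG2 with multiple reporter transcription units; treat with chemical for 24 h; isolate RNA, reverse-transcribe, PCR-amplify, label with 6-FAM, digest with HpaI; resolve fragments by capillary electrophoresis. Signal is scored against DMSO.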

[9] = test system: zebrafish Estrogen Receptor (ER2b), gene 317733; assay: ATG_zfER2b_XSP2: Attagene TRANS-FACTORIAL Multi-Species (XSP2) HepG2 Assay for zebrafish Estrogen Receptor (ER2b) (AID 2283823);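 also: fitted upward as reporter gain over DMSO so potency reflects activation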
How it was run: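 Transfect HepG2 with GAL4-UAS reporter constructs; dose chemicals, 24 h; isolate RNA, RT-PCR, FAM-label, HpaI digest; capillary electrophoresis. Gain-of-signal vs DMSO.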

[10] = test system: turtle Androgen Receptor (AR), gene 101947425; assay: ATG_trAR_XSP2: Attagene TRANS-FACTORIAL Multi-Species (XSP2) HepG2 Assay for turtle Androgen Receptor (AR) (AID 2283815);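 as to AC50: potency for gain of reporter signal meaning activation above DMSO baseline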
How it was run: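 HepG2 cells transiently transfected with GAL4-UAS reporter units for chimeric NR-Gal4 receptors; 24 h dosing in presence of 3 nM 6-alpha-fluorotestosterone and 1.5 nM norgestrel. Reporter mRNA by RT-PCR and capillary electrophoresis, gain of signal versus DMSO.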

[11] = test system: chicken Androgen Receptor (AR), gene 422165; assay: ATG_chAR_XSP2: Attagene TRANS-FACTORIAL Multi-Species (XSP2) HepG2 Assay for chicken Androgen Receptor (AR) (AID 2283819);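 also: hits raise reporter mRNA above DMSO so potency is for activation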
How it was run: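 HepG2 cells transiently transfected with chicken AR–GAL4 chimeric reporter constructs, stimulated with 3 nM 6-alpha-fluorotestosterone plus 1.5 nM norgestrel, dosed 24 h. Reporter mRNA quantified by RT-PCR and capillary electrophoresis; gain of signal fitted versus DMSO.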

[12] = test system: frog Androgen Receptor (AR), gene 399456; assay: ATG_frAR_XSP2: Attagene TRANS-FACTORIAL Multi-Species (XSP2) HepG2 Assay for frog Androgen Receptor (AR) (AID 2283824);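 also: actives raise reporter signal above DMSO so AC50 reflects agonist-like induction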
How it was run: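 HepG2 cells transiently transfected with GAL4-UAS reporter units and frog (Xenopus laevis) AR-Gal4 chimera; reporter mRNA measured 24 h after dosing by RT-PCR and capillary electrophoresis. Gain of signal fitted relative to DMSO baseline.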

[13] = ATG_M_19_XSP2: Attagene TRANS-FACTORIAL Multi-Species (XSP2) HepG2 Assay for M32 Transcription Factor (Internal Marker) (AID 2283822)
How it was run: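 Internal background marker in a multi-species nuclear receptor TRANS panel: transfected HepG2 cells exposed 24 h, with 3 nM 6-alpha-fluorotestosterone and 1.5 nM norgestrel present. Readout is RT-PCR of reporter transcripts resolved by capillary electrophoresis, gain-of-signal versus DMSO.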

[14] = target: mouse Peroxisome Proliferator-activated Receptor gamma (PPARg), Pparg (gene 19016) (UniProt P37238); assay: ATG_mPPARg_XSP1: Attagene TRANS-FACTORIAL Multi-Species (XSP1) HepG2 Assay for mouse Peroxisome Proliferator-activated Receptor gamma (PPARg) (AID 2283802)
How it was run: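 HepG2 cells transiently transfected with GAL4-UAS reporter units driven by mouse PPARg–GAL4 chimera; 3 nM 6-alpha-fluorotestosterone present. After 24 h dosing, reporter mRNA quantified by RT-PCR, fluorescent labelling and capillary electrophoresis; gain of signal versus DMSO.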

[15] = target: Nuclear receptor subfamily 1 group I member 2 (Mus musculus) (UniProt O54915); assay: ATG_mPXR_XSP1: Attagene TRANS-FACTORIAL Multi-Species (XSP1) HepG2 Assay for mouse Pregnane X Receptor (PXR) (AID 2283803)
How it was run: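 Transiently transfected HepG2 cells expressing a receptor-Gal4 chimera drive a GAL4-UAS reporter; 3 nM 6-alpha-fluorotestosterone included. Reporter mRNA read 24 h post-dose by RT-PCR and capillary electrophoresis; gain of signal relative to DMSO.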

[16] = test system: turtle Thyroid Hormone Receptor, alpha (TRa), gene 101949057; assay: ATG_trTRa_XSP1: Attagene TRANS-FACTORIAL Multi-Species (XSP1) HepG2 Assay for turtle Thyroid Hormone Receptor, alpha (TRa) (AID 2283806)
How it was run: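 HepG2 cells transiently transfected with GAL4-UAS reporter units and chimeric receptor-Gal4 constructs, with 3 nM 6-alpha-fluorotestosterone present. Reporter mRNA was quantified 24 h after dosing by RT-PCR, 6-FAM labelling and capillary electrophoresis; gain of signal versus DMSO.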

[17] = target: zebrafish Thyroid Hormone Receptor alpha (TRa), thraa (gene 30670) (UniProt Q98867); assay: ATG_zfTRa_XSP1: Attagene TRANS-FACTORIAL Multi-Species (XSP1) HepG2 Assay for zebrafish Thyroid Hormone Receptor alpha (TRa) (AID 2283807)
How it was run: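 HepG2 cells transiently transfected with GAL4-UAS reporter units including a zebrafish TRa–Gal4 chimera, dosed 24 h with 3 nM 6-alpha-fluorotestosterone present. Reporter mRNA quantified by RT-PCR and capillary electrophoresis; gain versus DMSO.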

[18] = target: human Thyroid hormone Receptor beta (TRb), THRB (gene 7068) (UniProt P10828); assay: ATG_hTRb_XSP1: Attagene TRANS-FACTORIAL Multi-Species (XSP1) HepG2 Assay for human Thyroid hormone Receptor beta (TRb) (AID 2283808)
How it was run: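 HepG2 cells transiently transfected with reporter units driving GAL4-UAS reporters for chimeric NR-Gal4 proteins; 24 h chemical exposure with 3 nM 6-alpha-fluorotestosterone present. Reporter mRNA quantified by RT-PCR and capillary electrophoresis, gain of signal versus DMSO.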

[19] = target: zebrafish Thyroid Hormone Receptor beta (TRb), thrb (gene 30607) (UniProt Q9PVE4); assay: ATG_zfTRb_XSP1: Attagene TRANS-FACTORIAL Multi-Species (XSP1) HepG2 Assay for zebrafish Thyroid Hormone Receptor beta (TRb) (AID 2283809)
How it was run: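 HepG2 cells transiently transfected with multiplexed GAL4-UAS reporter units expressing chimeric zebrafish TRb–Gal4. Dosed 24 h with 3 nM 6-alpha-fluorotestosterone present; reporter mRNA measured by RT-PCR, HpaI digestion and capillary electrophoresis; gain of signal versus DMSO.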

[20] = ATG_XTT_Cytotoxicity_XSP1: Cytotoxicity Assessment in the Attagene TRANS-FACTORIAL Multi-Species (XSP1) HepG2 Assay (AID 2283810)
How it was run: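 XTT viability readout taken at 24 hours post-dosing in HepG2 liver cells co-treated with 3 nM 6-alpha-fluorotestosterone. Signal loss relative to DMSO controls reflects cytotoxicity.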

Sequence of zebrafish Estrogen Receptor (ER1), esr1 (gene 259252) (P57717 whole entry, looked up, the tested form may be a part): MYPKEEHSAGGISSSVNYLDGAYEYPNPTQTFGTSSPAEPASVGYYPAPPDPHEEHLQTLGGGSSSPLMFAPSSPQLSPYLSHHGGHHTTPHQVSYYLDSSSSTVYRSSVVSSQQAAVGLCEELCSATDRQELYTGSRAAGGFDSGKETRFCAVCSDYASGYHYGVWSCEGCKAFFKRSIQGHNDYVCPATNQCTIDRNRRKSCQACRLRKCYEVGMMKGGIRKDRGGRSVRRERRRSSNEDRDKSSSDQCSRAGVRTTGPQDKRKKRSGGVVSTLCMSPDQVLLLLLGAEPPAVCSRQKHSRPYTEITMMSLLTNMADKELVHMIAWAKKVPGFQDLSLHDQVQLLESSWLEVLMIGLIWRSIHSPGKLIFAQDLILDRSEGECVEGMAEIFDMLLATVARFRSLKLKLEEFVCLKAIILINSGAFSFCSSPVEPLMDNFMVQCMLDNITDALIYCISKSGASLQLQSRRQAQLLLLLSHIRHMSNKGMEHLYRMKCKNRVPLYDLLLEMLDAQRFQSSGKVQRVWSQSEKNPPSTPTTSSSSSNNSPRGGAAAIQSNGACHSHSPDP
Sequence of Estrogen receptor beta (Homo sapiens) (Q92731 whole entry, looked up, the tested form may be a part): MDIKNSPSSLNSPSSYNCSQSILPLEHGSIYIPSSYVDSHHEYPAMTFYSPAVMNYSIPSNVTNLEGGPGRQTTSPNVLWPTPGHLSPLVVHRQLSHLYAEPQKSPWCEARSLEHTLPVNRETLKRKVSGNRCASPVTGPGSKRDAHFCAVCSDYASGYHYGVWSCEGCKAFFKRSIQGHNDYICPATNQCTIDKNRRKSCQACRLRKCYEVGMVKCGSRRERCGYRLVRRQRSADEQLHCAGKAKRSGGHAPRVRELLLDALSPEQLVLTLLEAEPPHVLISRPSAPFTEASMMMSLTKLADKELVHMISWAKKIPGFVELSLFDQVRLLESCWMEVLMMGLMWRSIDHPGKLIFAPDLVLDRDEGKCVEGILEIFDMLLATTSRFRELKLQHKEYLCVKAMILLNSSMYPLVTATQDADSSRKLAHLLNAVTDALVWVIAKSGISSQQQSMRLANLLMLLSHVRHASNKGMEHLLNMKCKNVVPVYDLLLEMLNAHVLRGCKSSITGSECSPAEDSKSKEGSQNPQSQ
Sequence of chicken Estrogen Receptor (ERa), ESR1 (gene 396099) (P06212 whole entry, looked up, the tested form may be a part): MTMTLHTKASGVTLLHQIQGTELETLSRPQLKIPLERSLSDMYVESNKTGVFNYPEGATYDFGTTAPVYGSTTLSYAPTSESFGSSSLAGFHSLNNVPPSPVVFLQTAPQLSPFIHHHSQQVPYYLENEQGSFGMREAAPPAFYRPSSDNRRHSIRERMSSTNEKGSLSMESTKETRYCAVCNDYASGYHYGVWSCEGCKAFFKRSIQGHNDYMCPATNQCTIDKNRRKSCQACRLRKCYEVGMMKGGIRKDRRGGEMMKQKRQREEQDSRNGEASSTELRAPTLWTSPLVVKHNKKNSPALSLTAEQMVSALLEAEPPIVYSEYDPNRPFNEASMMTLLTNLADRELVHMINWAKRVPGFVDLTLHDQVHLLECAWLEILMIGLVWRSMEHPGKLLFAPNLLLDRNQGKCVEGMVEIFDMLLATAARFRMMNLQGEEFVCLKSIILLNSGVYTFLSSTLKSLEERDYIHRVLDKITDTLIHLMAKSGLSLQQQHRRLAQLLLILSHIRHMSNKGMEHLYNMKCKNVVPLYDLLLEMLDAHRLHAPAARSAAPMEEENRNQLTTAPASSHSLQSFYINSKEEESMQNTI
Sequence of GAL4 Transcription Factor (Internal Marker), GAL4 (gene 855828) (P04386 whole entry, looked up, the tested form may be a part): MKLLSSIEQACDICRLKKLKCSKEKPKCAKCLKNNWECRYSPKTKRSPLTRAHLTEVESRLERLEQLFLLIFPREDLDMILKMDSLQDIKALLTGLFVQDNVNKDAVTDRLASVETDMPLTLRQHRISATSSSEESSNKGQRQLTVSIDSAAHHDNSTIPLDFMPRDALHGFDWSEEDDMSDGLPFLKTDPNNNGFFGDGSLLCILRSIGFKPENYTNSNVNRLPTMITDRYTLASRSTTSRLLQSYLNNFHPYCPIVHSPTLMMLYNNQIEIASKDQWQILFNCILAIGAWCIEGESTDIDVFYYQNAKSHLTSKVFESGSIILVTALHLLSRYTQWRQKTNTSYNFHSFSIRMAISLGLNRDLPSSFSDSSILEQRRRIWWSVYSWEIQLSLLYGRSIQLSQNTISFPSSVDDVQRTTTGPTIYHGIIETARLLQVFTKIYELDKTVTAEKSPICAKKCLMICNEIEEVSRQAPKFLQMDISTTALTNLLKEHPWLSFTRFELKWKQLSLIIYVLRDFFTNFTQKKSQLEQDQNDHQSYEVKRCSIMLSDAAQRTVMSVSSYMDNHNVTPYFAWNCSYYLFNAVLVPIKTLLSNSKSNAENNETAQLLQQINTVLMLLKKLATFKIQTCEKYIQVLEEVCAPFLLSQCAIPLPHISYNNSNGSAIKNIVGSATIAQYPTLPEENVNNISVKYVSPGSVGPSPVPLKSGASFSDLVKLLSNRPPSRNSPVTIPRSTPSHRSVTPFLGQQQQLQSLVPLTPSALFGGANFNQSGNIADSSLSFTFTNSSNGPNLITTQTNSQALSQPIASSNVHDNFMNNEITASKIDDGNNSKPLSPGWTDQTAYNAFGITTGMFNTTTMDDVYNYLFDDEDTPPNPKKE
Sequence of Nuclear receptor subfamily 1 group I member 2 (Mus musculus) (O54915 whole entry, looked up, the tested form may be a part): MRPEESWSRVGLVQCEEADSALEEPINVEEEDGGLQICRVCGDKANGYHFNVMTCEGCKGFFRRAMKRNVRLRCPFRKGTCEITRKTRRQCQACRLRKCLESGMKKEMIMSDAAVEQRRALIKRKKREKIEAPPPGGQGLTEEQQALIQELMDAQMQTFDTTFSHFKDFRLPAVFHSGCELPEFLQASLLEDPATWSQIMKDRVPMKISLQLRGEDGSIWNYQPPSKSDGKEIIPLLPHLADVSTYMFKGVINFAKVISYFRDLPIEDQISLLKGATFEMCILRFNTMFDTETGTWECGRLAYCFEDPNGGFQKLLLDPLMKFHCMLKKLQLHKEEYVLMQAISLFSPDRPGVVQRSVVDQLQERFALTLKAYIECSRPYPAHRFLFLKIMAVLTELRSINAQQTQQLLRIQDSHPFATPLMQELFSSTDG
Sequence of zebrafish Thyroid Hormone Receptor beta (TRb), thrb (gene 30607) (Q9PVE4 whole entry, looked up, the tested form may be a part): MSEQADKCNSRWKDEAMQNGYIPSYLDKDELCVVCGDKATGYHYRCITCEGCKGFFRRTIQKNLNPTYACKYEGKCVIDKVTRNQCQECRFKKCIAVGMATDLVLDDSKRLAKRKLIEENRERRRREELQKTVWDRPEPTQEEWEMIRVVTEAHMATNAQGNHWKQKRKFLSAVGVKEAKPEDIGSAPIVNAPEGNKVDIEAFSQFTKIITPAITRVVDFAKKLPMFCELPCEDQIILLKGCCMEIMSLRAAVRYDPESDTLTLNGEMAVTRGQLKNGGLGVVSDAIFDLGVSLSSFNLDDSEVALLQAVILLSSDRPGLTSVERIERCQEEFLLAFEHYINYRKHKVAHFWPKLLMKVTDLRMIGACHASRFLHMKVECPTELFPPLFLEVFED
Sequence of human Thyroid hormone Receptor beta (TRb), THRB (gene 7068) (P10828 whole entry, looked up, the tested form may be a part): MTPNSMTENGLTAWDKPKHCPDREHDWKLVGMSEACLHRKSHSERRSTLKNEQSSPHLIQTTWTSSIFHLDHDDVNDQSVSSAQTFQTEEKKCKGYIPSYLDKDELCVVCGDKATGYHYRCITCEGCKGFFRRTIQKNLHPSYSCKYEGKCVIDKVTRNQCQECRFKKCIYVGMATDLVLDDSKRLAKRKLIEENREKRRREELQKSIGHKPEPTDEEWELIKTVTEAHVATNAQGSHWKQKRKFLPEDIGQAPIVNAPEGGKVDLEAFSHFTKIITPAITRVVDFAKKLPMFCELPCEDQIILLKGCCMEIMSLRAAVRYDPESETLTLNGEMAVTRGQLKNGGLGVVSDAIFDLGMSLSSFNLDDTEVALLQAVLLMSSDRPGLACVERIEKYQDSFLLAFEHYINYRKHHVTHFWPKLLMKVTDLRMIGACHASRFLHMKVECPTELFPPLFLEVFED
Sequence of mouse Peroxisome Proliferator-activated Receptor gamma (PPARg), Pparg (gene 19016) (P37238 whole entry, looked up, the tested form may be a part): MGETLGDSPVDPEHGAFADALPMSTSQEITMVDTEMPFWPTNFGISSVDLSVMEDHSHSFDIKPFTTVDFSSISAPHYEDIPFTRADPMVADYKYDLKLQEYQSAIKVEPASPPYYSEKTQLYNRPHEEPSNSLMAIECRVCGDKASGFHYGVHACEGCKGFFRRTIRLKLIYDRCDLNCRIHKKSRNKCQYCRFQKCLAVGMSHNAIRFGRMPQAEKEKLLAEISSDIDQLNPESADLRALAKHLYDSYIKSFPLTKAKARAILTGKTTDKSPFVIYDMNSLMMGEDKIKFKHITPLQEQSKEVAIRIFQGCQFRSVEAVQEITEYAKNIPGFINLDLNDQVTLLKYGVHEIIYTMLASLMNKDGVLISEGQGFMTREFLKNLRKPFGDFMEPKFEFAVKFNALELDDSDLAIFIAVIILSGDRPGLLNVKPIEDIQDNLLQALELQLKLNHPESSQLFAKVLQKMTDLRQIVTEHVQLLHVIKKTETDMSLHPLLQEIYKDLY
Sequence of zebrafish Thyroid Hormone Receptor alpha (TRa), thraa (gene 30670) (Q98867 whole entry, looked up, the tested form may be a part): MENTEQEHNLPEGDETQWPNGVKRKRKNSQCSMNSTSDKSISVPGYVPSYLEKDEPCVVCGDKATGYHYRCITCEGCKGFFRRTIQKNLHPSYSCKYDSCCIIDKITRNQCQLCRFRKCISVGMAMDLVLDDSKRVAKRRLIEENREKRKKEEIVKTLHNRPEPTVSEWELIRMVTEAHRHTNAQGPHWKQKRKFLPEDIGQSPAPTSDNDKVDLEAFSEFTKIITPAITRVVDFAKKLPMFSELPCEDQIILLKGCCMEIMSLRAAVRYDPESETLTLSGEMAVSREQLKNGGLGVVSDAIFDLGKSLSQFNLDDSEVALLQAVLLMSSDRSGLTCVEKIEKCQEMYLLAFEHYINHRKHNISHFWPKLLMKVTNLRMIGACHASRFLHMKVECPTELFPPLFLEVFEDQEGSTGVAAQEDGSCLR

In the case of `c1ccc2c(c1)Nc1ccccc1S2`, the outcome [1] was “inactive”, the AC50 [2] was 10.7 µM (active) and 6.48 µM (active) and the AC50 [3] was 27.2 µM (active) and 5.66 µM (active). For the same compound, the outcome [4] was “inactive”, the outcome [5] was “inactive” and the AC50 [6] was 11.3 µM (active) and 4.72 µM (active). For the same compound, the AC50 [7] was 19 µM (active) and 6.16 µM (active), the AC50 [8] was 14.7 µM (active) and 13.2 µM (active) and the AC50 [9] was 52.1 µM (active) and 27.9 µM (active).

With `CC(C)(C)c1ccc(O)cc1` the outcome [1] was “inactive”, the AC50 [2] was 6.07 µM (active) and 4.64 µM (active) and the AC50 [5] was 170 µM (active) and 51.1 µM (active). For the same compound, the AC50 [6] was 4.76 µM (active) and 6.06 µM (active), the outcome [7] was “inactive” and the AC50 [8] was 26.6 µM (active). For the same compound, the outcome [8] was “inactive” and the AC50 [9] was 34.3 µM (active) and 13.7 µM (active).

In the case of `O=S(=O)(c1ccc(O)cc1)c1ccc(O)cc1`, the outcome [1] was “inactive”, the AC50 [2] was 2.98 µM (active) and 2.14 µM (active) and the AC50 [3] was 1.66 µM (active) and 1.76 µM (active). For the same compound, the AC50 [10] was 27 µM (active), the outcome [10] was “inactive” and the AC50 [5] was 41.8 µM (active) and 17.2 µM (active). For the same compound, the AC50 [6] was 2.24 µM (active) and 2.5 µM (active), the AC50 [7] was 5.32 µM (active) and 3.79 µM (active) and the AC50 [11] was 27.1 µM (active). For the same compound, the outcome [11] was “inactive”, the AC50 [8] was 2.94 µM (active) and 894 nM (active) and the AC50 [9] was 6.5 µM (active) and 3.07 µM (active). For the same compound, the AC50 [12] was 8.07 µM (active) and the outcome [12] was “inactive”.

With `CCC(C)(C)c1ccc(O)cc1` the AC50 [2] was 4.29 µM (active) and 1.92 µM (active), the AC50 [3] was 44.4 µM (active) and 3.05 µM (active) and the outcome [4] was “inactive”. For the same compound, the AC50 [5] was 34.1 µM (active) and 7.34 µM (active), the AC50 [6] was 3.58 µM (active) and 2.33 µM (active) and the outcome [7] was “inactive”. The outcome [11] was “inactive”, the AC50 [8] was 25.9 µM (active) and 2.38 µM (active) and the outcome [13] was “inactive”. For the same compound, the AC50 [9] was 13.9 µM (active) and 3.03 µM (active).

For `CCCCc1ccc(O)cc1`, the outcome [1] was “inactive”, the AC50 [2] was 2.42 µM (active) and 3.02 µM (active) and the AC50 [3] was 2.45 µM (active) and 2.3 µM (active). For the same compound, the AC50 [5] was 69.6 µM (active) and 7.15 µM (active), the AC50 [6] was 3.21 µM (active) and 1.79 µM (active) and the AC50 [7] was 6.3 µM (active) and 1.66 µM (active). For the same compound, the AC50 [8] was 1.96 µM (active) and 1.08 µM (active) and the AC50 [9] was 12.5 µM (active) and 5.32 µM (active).

With `O=P(Oc1ccccc1)(Oc1ccccc1)Oc1ccccc1` the AC50 [14] was 6.18 µM (active), the AC50 [15] was 0.367 µM (active) and the outcome [16] was “inactive”. For the same compound, the AC50 [17] was 25.4 µM (active), the outcome [18] was “inactive” and the outcome [19] was “inactive”. For the same compound, the outcome [20] was “inactive”, the outcome [1] was “inactive” and the outcome [4] was “inactive”. The outcome [5] was “inactive”, the outcome [6] was “inactive” and the outcome [7] was “inactive”. For the same compound, the outcome [11] was “inactive” and the AC50 [9] was 7.88 µM (active).
